The whole screen tested about 68,000 compounds, of which about 2,700 (4%) showed an effect of 50% or more. The list comes from a sample in which strong results are over-represented; it also holds similar structures and randomly drawn compounds.
System: Plasmodium berghei
Experiment: Screen against P. berghei liver stage (PbLuc), transformed with Luciferase, at 2uM
Format: functional, HepG2
Conditions: tested at 2 uM

For `COc1c(CNCCNC(=O)c2ccc(C)c(F)c2)c(C)nn1C`, which INHIBITION is on record?
The INHIBITION was -45.21%.

For `C[C@@H]1CN(C(=O)c2cccs2)C[C@]12CCN(CCN(C)C)C2=O`, which INHIBITION is on record?
The INHIBITION was 6.12%.

For `CCCOC1CCCN(C(=O)c2cnc(-c3csc(C)n3)nc2O)C1` (centres undefined), which INHIBITION is on record?
Its INHIBITION is -20.84%.

For `Cc1noc(-c2ccnc(Oc3cccc(CN4CCCC4)c3F)c2)n1`, which INHIBITION is on record?
Its INHIBITION is 43.15%.

Which INHIBITION does the source give for `CC(CNC(=O)c1cc(Cl)ccc1I)N1CCCC1` (centres undefined) here?
The INHIBITION was 10.11%.

How did the INHIBITION turn out when `O=C(CCc1nc2cc(Br)cnc2[nH]1)NCc1cccnc1` was run?
Its INHIBITION is 10.22%.

For `CN1CCOC[C@H]1c1nc(-c2ccc(F)cc2F)c[nH]1`, which INHIBITION is on record?
Its INHIBITION is 3.55%.

Which INHIBITION does the source give for `COCCCNC(=O)NCc1nc(C)c(C)o1` here?
The INHIBITION was -62.18%.

How did the INHIBITION turn out when `COc1ccccc1CC(=O)N1CCC(NCc2ccncc2)CC1` was run?
The INHIBITION was 44.71%.

`NC(=O)c1nc(CN2CCOC(C(F)(F)F)C2)no1` (centres undefined) was tested. Which INHIBITION did it give?
The INHIBITION was 43.91%.

With `CCOC1CCN(CC(=O)Nc2oc(C)c3c(C)n[nH]c(=O)c23)CC1` as the compound, how does the INHIBITION read?
The INHIBITION was 52.52%.

For `CN(C)C(=O)COCc1cncc2c1CCN(Cc1ccccn1)C2`, which INHIBITION is on record?
The INHIBITION was 41.93%.

Which INHIBITION does the source give for `Cc1cc(NCc2ccccc2CN2CCCCC2)n2ncnc2n1` here?
The INHIBITION was -1.87%.

With `Cc1ocnc1C(=O)N(C)[C@@H]1CC[C@@H](Oc2ccccc2)[C@@H]1O` as the compound, how does the INHIBITION read?
The INHIBITION was 67.27%.

For `CCNC(=O)NC(=O)CN1CCOC(c2ccc(Br)cc2)C1` (centres undefined), which INHIBITION is on record?
Its INHIBITION is 59.94%.

`Cc1nc(CN2CCOCC23CCN(c2ccc(C#N)cc2)CC3)cs1` was tested. Which INHIBITION did it give?
Its INHIBITION is -30.38%.

With `Cc1cc(F)ccc1C(=O)N1C[C@@H]2COC[C@]2(CN(C)C)C1` as the compound, how does the INHIBITION read?
The INHIBITION was 25.58%.

For `Cc1cc(F)ccc1NC(=O)NCC(C)N1CCOCC1` (centres undefined), which INHIBITION is on record?
The INHIBITION was 48.59%.

For `COCCCNC(=O)C1CCN(CC2(O)CCC(C)CC2)CC1` (centres undefined), which INHIBITION is on record?
The INHIBITION was 54.69%.

For `Cc1csc(C(=O)NCCN2CCC(c3cccs3)CC2)c1`, which INHIBITION is on record?
The INHIBITION was 18.23%.

Which INHIBITION does the source give for `COCCN(Cc1ccoc1)S(=O)(=O)c1ccc(F)c(C)c1` here?
Its INHIBITION is -10.1%.

For `COc1cccc(C2CC(=O)Nc3nc(N4CCCCC4)sc32)c1OC` (centres undefined), which INHIBITION is on record?
Its INHIBITION is -18.15%.

For `CCOc1ccccc1CNC(=O)N1CCC(n2cncn2)CC1`, which INHIBITION is on record?
The INHIBITION was -111.08%.

For `CN1CCCN(C(=O)c2cnc(Cc3c(Cl)cccc3Cl)nc2O)CC1`, which INHIBITION is on record?
Its INHIBITION is -116.99%.

`COc1c(Br)c(C(=O)NC2CCCC2)nn1C` was tested. Which INHIBITION did it give?
The INHIBITION was 32.75%.

With `N#Cc1ccc(CN2CCCN(C(=O)CCn3cncn3)CC2)cc1` as the compound, how does the INHIBITION read?
The INHIBITION was 12.43%.

For `Cc1cc(Cl)ccc1C(=O)N1C[C@H](C2CC2)[C@@H](N)C1`, which INHIBITION is on record?
The INHIBITION was 60.42%.

For `CN(C1CCN(C(=O)NCCc2ccc(F)cc2F)CC1)S(C)(=O)=O`, which INHIBITION is on record?
Its INHIBITION is 8.56%.

For `O=C1CSC(c2ccncc2)c2c[nH]nc2N1` (centres undefined), which INHIBITION is on record?
Its INHIBITION is 76.13%.

How did the INHIBITION turn out when `CC(=O)c1cccc(OCC(=O)NS(=O)(=O)c2ccc(C)s2)c1` was run?
The INHIBITION was -36.13%.

With `CCOCC(=O)N1CCC2(CC1)COC(COCc1ccccn1)C2` (centres undefined) as the compound, how does the INHIBITION read?
Its INHIBITION is 18.05%.

Which INHIBITION does the source give for `Cn1cc(CN2CCOC(c3cccc(-c4cccc(F)c4)n3)C2)cn1` (centres undefined) here?
The INHIBITION was 53.16%.

`NC(=O)CN1CCCCC1c1nc(N)ncc1-c1cccc(F)c1` (centres undefined) was tested. Which INHIBITION did it give?
Its INHIBITION is 18.64%.

For `COc1ccc(N2CCC(NC(=O)c3ccc(C#N)cc3)CC2)cc1`, which INHIBITION is on record?
The INHIBITION was 45.62%.

With `COc1ccccc1[C@@H]1CN(C(=O)c2csc(C)n2)C[C@H]1C(=O)O` as the compound, how does the INHIBITION read?
Its INHIBITION is 10.69%.

`CCS(=O)(=O)N1CCCC(c2ccnc(N(C)C)c2)C1` (centres undefined) was tested. Which INHIBITION did it give?
Its INHIBITION is 59.91%.

For `Cc1cc(C(=O)NCCN2CCCCCC2)nn1C(C)(C)C`, which INHIBITION is on record?
Its INHIBITION is -5.98%.

`COc1c(C2CCCN2Cc2noc(C)n2)c(C)nn1C` (centres undefined) was tested. Which INHIBITION did it give?
Its INHIBITION is 21.83%.

With `CN(CCC(O)c1ccccc1)c1cc(N2CCOCC2)ncn1` (centres undefined) as the compound, how does the INHIBITION read?
Its INHIBITION is -3.38%.

Which INHIBITION does the source give for `Cc1noc(NC(=O)c2ccc(Br)cc2)n1` here?
Its INHIBITION is -43.47%.

For `Cc1cc(C(=O)NCc2c(C)nn(C)c2C)nc(N2CCCC2)n1`, which INHIBITION is on record?
The INHIBITION was -70.38%.

How did the INHIBITION turn out when `c1ccc(-c2cc(CNCCCC3CCOC3)c3nnnn3c2)cc1` (centres undefined) was run?
Its INHIBITION is 22.81%.

`Cc1cc2nc(CO[C@H]3CN(C4CCC4)C[C@H]3F)[nH]c2cc1C` was tested. Which INHIBITION did it give?
The INHIBITION was 46.17%.

How did the INHIBITION turn out when `C1CN(CC2CC2)C(COCC2CC2)c2nnn(CC3CC3)c21` (centres undefined) was run?
Its INHIBITION is 61.44%.

For `Cc1cc(C(F)(F)F)nc(C2COCCN2S(C)(=O)=O)n1` (centres undefined), which INHIBITION is on record?
Its INHIBITION is 6.64%.

With `CN(CCO)C1CCN(c2ncc3c(n2)CCN3c2ccccc2)CC1` as the compound, how does the INHIBITION read?
Its INHIBITION is 15.84%.

`O=c1cc(CN(CCO)C2CC2)nc2ccc(Cl)cn12` was tested. Which INHIBITION did it give?
Its INHIBITION is -28.15%.

Which INHIBITION does the source give for `O=C(c1cc(C2CC2)no1)N1C[C@@H]2CC[C@H]1CN(Cc1ccccn1)C2` here?
The INHIBITION was -62.92%.

Which INHIBITION does the source give for `CC(O)CN1CCN(C(=O)c2cccn2Cc2ccccc2)CC1` (centres undefined) here?
Its INHIBITION is 15.28%.

`CC(NC(=O)COCC(F)(F)F)c1nnc2n1CCCCC2` (centres undefined) was tested. Which INHIBITION did it give?
Its INHIBITION is 15.08%.

How did the INHIBITION turn out when `COc1cc(OC)c(CNC(=O)NCC(=O)N2CCCC2)c(OC)c1` was run?
Its INHIBITION is -19.51%.

How did the INHIBITION turn out when `Cc1cc(NC(=O)CN2CCC(N(C)Cc3ncc(C)o3)C2)n(C)n1` (centres undefined) was run?
Its INHIBITION is 57.11%.

How did the INHIBITION turn out when `CC(N(C)Cc1nc2c(cnn2C)c(=O)[nH]1)C(C)(C)C` (centres undefined) was run?
Its INHIBITION is 62.46%.

Which INHIBITION does the source give for `O=C(CSCC1CC1)N1CCCC(c2nccn2Cc2ccccn2)C1` (centres undefined) here?
The INHIBITION was -17.83%.

From ChEMBL document CHEMBL4513216, “Probing the Open Global Health Chemical Diversity Library for Multistage-Active Starting Points for Next-Generation Antimalarials” (ACS Infect Dis, 2020)
